Measured values from the supplement of paper PMC13380429.

Experiments:
[1] = system: Vero E6 infected with SARS-CoV-2; test: morphology score (similarity to uninfected cells); higher = more like uninfected cells; settings: 24 h
[2] = system: Vero E6 infected with SARS-CoV-2; test: SARS-CoV-2 infection rate relative to infected DMSO; higher = more infection, active = 60 or less; settings: 24 h

SMILES | morphology score [1] | SARS-CoV-2 infection rate [2]
CNC(=O)[C@@H](NC(=O)[C@H](CC(C)C)[C@H](O)C(=O)NO)C(C)(C)C [marimastat] (10 µM) | -0.0923 | 118% (inactive)
Cc1cc(=O)n(-c2ccccc2)n1C [phenazone] (10 µM) | -0.0495 | 108% (inactive)
C=Cc1c(C)c2cc3nc(c(CC(=O)O)c4[n-]c(cc5nc(cc1[n-]2)C(C)=C5CC)c(C)c4C(=O)O)[C@@H](CCC(=O)O)[C@@H]3C.[Cu+2] [chlorophyllin-copper] (10 µM) | -0.0712 | 108% (inactive)
CN(C)c1nc(N(C)C)nc(N(C)C)n1 [altretamine] (10 µM) | -0.171 | 114% (inactive)
O=C(NCCCN1CCCCCC1)C(c1ccccc1)C1CCCCC1 (stereo not drawn) (10 µM) | 0.404 | 75.5% (inactive)
Cc1ccc([N+](=O)[O-])cc1O [2-methyl-5-nitrophenol] (10 µM) | 0.0626 | 98.5% (inactive)
N#CC(c1ccccc1)(c1ccccc1)c1ccccc1Cl (10 µM) | 0.164 | 89% (inactive)
CN(C)C(=O)Nc1cccc(-c2ccc(N(C)C)cc2)c1 [atglistatin] (10 µM) | 0.11 | 98% (inactive)
COC(=O)c1ccccc1O [methyl-salicylate] (10 µM) | -0.162 | 110% (inactive)
O=C(NCCCCN1CCN(c2cccc(Cl)c2Cl)CC1)c1ccc2c(c1)Cc1ccccc1-2 (10 µM) | -0.00329 | 105% (inactive)
O=C(O)COc1ccc(OCCNC[C@H](O)COc2ccccc2)cc1 (10 µM) | -0.002 | 104% (inactive)
CC(C)/N=c1\cc2n(-c3ccc(Cl)cc3)c3ccccc3nc-2cc1Nc1ccc(Cl)cc1 [clofazimine] (10 µM) | 0.422 | 64% (inactive)
Oc1cc2c(cc1O)[C@@H]1c3ccc(O)c(O)c3OC[C@]1(O)C2 [hematoxylin] (10 µM) | -0.0601 | 114% (inactive)
CCCCOC(=O)c1ccccc1Nc1cccc(C(F)(F)F)c1 [ufenamate] (10 µM) | 0.129 | 100% (inactive)
CC(OC(=O)NCC1(CC(=O)O)CCCCC1)OC(=O)C(C)C (stereo not drawn) [gabapentin-enacarbil] (10 µM) | -0.0175 | 112% (inactive)
CCc1cnn2c(NCc3ccc[n+]([O-])c3)cc(N3CCCC[C@H]3CCO)nc12 [dinaciclib] (0.833333 µM) | -0.154 | 116% (inactive)
CC(C)NC[C@@H](O)c1ccc(O)c(O)c1 (racemic) [isoprenaline] (0.833333 µM) | 0.241 | 100% (inactive)
COc1cc(/C=C/C(=O)N2CCN(CC(=O)N3CCCC3)CC2)cc(OC)c1OC [cinepazide] (10 µM) | -0.015 | 108% (inactive)
C#C[C@]1(O)CC[C@H]2[C@@H]3CCC4=CC(=O)CC[C@@H]4[C@H]3CC[C@@]21C [Norethindrone (Norethisterone)] (10 µM) | -0.0201 | 112% (inactive)
CC1Oc2cc(cnc2N)-c2c(nn(C)c2C#N)CN(C)C(=O)c2ccc(F)cc21 (stereo not drawn) (10 µM) | 0.32 | 99.5% (inactive)
Cc1cc(SCc2sc(-c3ccc(C(F)(F)F)cc3)nc2C)ccc1OCC(=O)O (10 µM) | 0.0978 | 98.5% (inactive)
COc1c(N2CCNC(C)C2)c(F)cc2c(=O)c(C(=O)O)cn(C3CC3)c12 (stereo not drawn) [gatifloxacin] (10 µM) | 0.0682 | 104% (inactive)
CCC1(C2=NCCN2)Cc2ccccc2O1 (stereo not drawn) [efaroxan] (10 µM) | 0.165 | 95% (inactive)
Cc1cnc(-c2cc(N3CCN(C(=O)CCS(C)(=O)=O)CC3)ncc2Cl)c(C)c1 (10 µM) | 0.241 | 105% (inactive)
Cc1ccc(C(=O)c2cc(O)c(O)c([N+](=O)[O-])c2)cc1 [tolcapone] (10 µM) | 0.192 | 110% (inactive)
CCCC(=O)OCOC(=O)C1=C(C)NC(C)=C(C(=O)OC)C1c1cccc(Cl)c1Cl (stereo not drawn) [cleviprex] (10 µM) | 0.0656 | 102% (inactive)
COc1ccc(-c2cc3nccn3c(Nc3ncccc3C(N)=O)n2)cc1OC (0.833333 µM) | 0.46 | 27% (active)
Oc1ccc(Cl)c2cccnc12 [cloxyquin] (10 µM) | -0.13 | 109% (inactive)
CNC(=O)c1cnn(-c2nc(N)c3ncn([C@@H]4O[C@H](CO)[C@@H](O)[C@H]4O)c3n2)c1 [regadenoson] (10 µM) | -0.0309 | 111% (inactive)
